VLA-4 inh = inhibition in a human VLA-4 binding assay; P13612; VLA-4 expressing cells, ligand binding flow cytometry; inhibition, % (about 7 µM as worked out from the volumes in the protocol); 0.2% of 330,000 active; AID 2557
GRK2 aptamer HTS = blocks RNA aptamer binding to human GRK2; P25098; bead flow cytometry, FAM-aptamer displacement from GRK2; inhibition of aptamer binding, % at 10 µM; 0.59% of 330,000 active; AID 488847;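 active = inhibition of aptamer binding above 40%, roughly 3 SD of noise, on plates passing a quality check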;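 also: median bead fluorescence of bound FAM aptamer so fluorescent compounds give negative values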
HDAC3 inhib = inhibitors of human histone deacetylase 3; O15379; recombinant HDAC3, fluorogenic peptide/trypsin coupled, fluorescence; inhibition, % at 8.3 µM; 0.15% of 320,000 active; in the data active = inhibition above about 26%, passing the limit was not always enough
DSG3 Ab inh = blocks pemphigus antibody binding to human desmoglein-3 | P32926 | DSG3-coupled beads, scFv-anti-DSG3-GFP binding, flow cytometry; stronger effect = lower value | binding (percent of control), % at 10 µM | 0.48% of 310,000 active | AID 588358;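 active = binding more than 3 SD below its plate's average and above zero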;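 also: hits lower antibody fragment binding to DSG3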
LANA-H2A inh = blocks KSHV LANA binding to histone H2A/H2B; Q9QR71; cell-free LANA-H2A/H2B peptide, fluorescence polarization; inhibition, % (concentration not given with the values); 0.6% of 320,000 active; AID 2629; in the data active = inhibition mostly above about 10%, no sharp cut-off; inactive = mostly below about 6.7%
PKD1 inh = blocks activity of human protein kinase D1; Q15139; PKD1 kinase fluorescence polarization assay; inhibition, % (no concentration beside the values); 0.056% of 200,000 active
An asterisk follows results filed as active. Compounds with a hit are over-represented: about 1.8% of the library has one in this group of screens. Rule as the data show it, unless noted: active = inhibition above about 50%; inactive = the rest.

`C=CC[C@H](CC(=O)N(CCO)Cc1ccccc1)C(=O)N[C@@H](COC(=O)[C@H](CC=C)CC(=O)OC(C)(C)C)Cc1c[nH]c2ccccc12` gave VLA-4 inh 3, GRK2 aptamer HTS 0, HDAC3 inhib 2, DSG3 Ab inh 100 and LANA-H2A inh 6.
`COc1ccccc1NS(=O)(=O)c1ccc(C(=O)N2CC(C)OC(C)C2)cc1` (centres undefined) gave VLA-4 inh 0, GRK2 aptamer HTS 4, HDAC3 inhib 0, DSG3 Ab inh 94 and LANA-H2A inh 20*.
Screening CCn1c(=O)c(C(=O)CN2CCN(S(=O)(=O)c3cc(C)ccc3C)CC2)c(N)n(Cc2ccccc2)c1=O returned VLA-4 inh 6, GRK2 aptamer HTS 0, HDAC3 inhib 6, DSG3 Ab inh 88*, LANA-H2A inh 2 and PKD1 inh 5.
For CC(C)(C)c1cc(C(c2cccnc2)N2CCN(CCO)CC2)cc(C(C)(C)C)c1O (centres undefined) the results were VLA-4 inh 50*, GRK2 aptamer HTS 0, HDAC3 inhib 16, DSG3 Ab inh 128, LANA-H2A inh -2 and PKD1 inh 2.
Screening COC(=O)C1CCN(C(=O)c2ccc(Cl)c(S(=O)(=O)NCc3cccnc3)c2)CC1 returned VLA-4 inh 1, GRK2 aptamer HTS 0, HDAC3 inhib 0, DSG3 Ab inh 105, LANA-H2A inh 43* and PKD1 inh -3.
For COc1cccc(NC(=O)c2sc3nc(N4CCOCC4)c4c(c3c2N)CCCC4)c1 the results were VLA-4 inh 10, GRK2 aptamer HTS 1, HDAC3 inhib -6, DSG3 Ab inh 98 and LANA-H2A inh 3.
`Cc1ccc(NC(=O)COc2ccc(/C=N/NC(=O)CSCc3ccccc3)cc2)cc1` gave VLA-4 inh 0, GRK2 aptamer HTS 0, HDAC3 inhib 3, DSG3 Ab inh 81*, LANA-H2A inh 5 and PKD1 inh -2.
`C=CC[C@@H](CC(=O)N(CCO)Cc1ccccc1)C(=O)N[C@H](COC(=O)[C@@H](CC=C)CC(=O)OC(C)(C)C)Cc1c[nH]c2ccccc12` gave VLA-4 inh 14, GRK2 aptamer HTS 1, HDAC3 inhib 50*, DSG3 Ab inh 102 and LANA-H2A inh -5.
CCN(CC(=O)Nc1ccc(NC(C)=O)cc1)CC(=O)Nc1ccccc1C(=O)c1ccccc1 was read as VLA-4 inh 13, GRK2 aptamer HTS 1, HDAC3 inhib 0, DSG3 Ab inh 106, LANA-H2A inh 10* and PKD1 inh 2.
O=c1ccnc(Nc2ccc([N+](=O)[O-])cc2)[nH]1 was read as VLA-4 inh 0, GRK2 aptamer HTS 1, HDAC3 inhib 1, DSG3 Ab inh 110 and LANA-H2A inh 4.
For Cc1ccc(C(CNS(=O)(=O)c2ccc(Br)cc2)N2CCN(C)CC2)cc1 (centres undefined) the results were VLA-4 inh 11, GRK2 aptamer HTS 0, HDAC3 inhib 7, DSG3 Ab inh 98 and LANA-H2A inh 6.
`CN(CCO)c1cnccn1` gave VLA-4 inh 4, GRK2 aptamer HTS 0, HDAC3 inhib -1, DSG3 Ab inh 81, LANA-H2A inh 14* and PKD1 inh 1.
COc1ccc2oc(=O)c(C(=O)NCc3ccc4c(c3)OCO4)cc2c1 was read as VLA-4 inh 13, GRK2 aptamer HTS 3, HDAC3 inhib 0, LANA-H2A inh 4 and PKD1 inh 1.
Screening Cc1oc(-c2ccccc2)cc1C(=O)Nc1ccccc1 returned VLA-4 inh 11, GRK2 aptamer HTS 0, HDAC3 inhib -5, DSG3 Ab inh 104, LANA-H2A inh -1 and PKD1 inh 0.
Screening O=c1[nH]c2ccccc2nc1/C=C/c1ccc(O)cc1 returned DSG3 Ab inh 106 and PKD1 inh 10.
COc1ccc(N2CCN(C(=O)CNC(=O)c3ccco3)CC2)cc1 was read as VLA-4 inh -3, GRK2 aptamer HTS 1, DSG3 Ab inh 107 and LANA-H2A inh 2.
`Cc1ccc(C(=O)OCC(=O)c2c[nH]c3ccccc23)cc1NC(=O)c1ccco1` gave VLA-4 inh 0, GRK2 aptamer HTS 0, HDAC3 inhib 7, DSG3 Ab inh 100, LANA-H2A inh active and PKD1 inh 6.
`COc1cc(/C=C/C(=O)OCC(=O)NC(=O)NC(C)C)cc(S(=O)(=O)N2CCc3ccccc32)c1OC` gave VLA-4 inh 8, GRK2 aptamer HTS 0, HDAC3 inhib 6, DSG3 Ab inh 91, LANA-H2A inh 26* and PKD1 inh -7.
